This is part of a sample that, as a whole, favours compounds with a hit. Of some 79,000 tested, about 15% had one in any assay. Unmarked numbers belong to inactive results. Active and inactive are the calls of the source. No stated cut-off is given here; in the data, active means growth inhibition above about 70%; inactive means the rest.
Experiment: NCI Yeast Anticancer Drug Screen. Data for the cln2 rad14 strain (AID 165);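 further: 0% = growth equal to vehicle treated cultures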
Details: S. cerevisiae cln2 rad14 strain, at 50.0 µM, hits give high values
Procedure, shortened: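 The screen exposed genetically defined yeast (cln2 rad14) to test compounds and scored growth inhibition relative to vehicle-treated controls.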

| SMILES | growth inhibition |
| --- | --- |
| CCCCCCCCc1ccc2c3ccccc3c3ccccc3c2c1 | 3.05% |
| O=C1C(=O)c2ccc(Br)cc2C(O)=C1C(c1ccccc1)c1ccccc1 | 14.2% |
| CN(C)Cc1ccc2[nH]c3c(c2c1)CCCC3 | 21.2% |
| COc1ccc(NC(=O)Nc2ccc(Cl)cc2)nn1 | 33.8% |
| CO/N=C/c1cc(NC(=S)c2ccoc2C)ccc1Cl | 92.2% (active) |
| O=C(Sc1c(-c2ccccc2)c(=O)n(-c2ccccc2)c(=S)n1-c1ccccc1)c1cccs1 | 56% |
| O=C1/C(=C/c2ccc(F)cc2)CNC/C1=C\c1ccc(F)cc1 | 70.6% (active) |
| O=c1cc2cccccc-2cc1O | 86% (active) |
| Oc1c(Br)cc(Br)cc1-c1ccccc1 | 99.2% (active) |
| C(=[CH]/[Sn]([c]1ccccc1)([c]1ccccc1)[c]1ccccc1)/c1ccccc1 | 95% (active) |
| CCCCCCCCCN1CCNC1=S | 0.9% |
| O=C1C/C(=C\c2ccccc2)C(=O)c2ccccc2N1 | 33.6% |
| CN(C)C(=O)Nc1ccc(Cc2ccc(NC(=O)N(C)C)cc2)cc1 | 3.65% |
| C=C1CC(C)(COc2ccc3c(C)c(Cl)c(=O)oc3c2)OC1=O (stereo not drawn) | 76.8% (active) |
| CC[C@@]1(OP(=O)(O)O)C(=O)OCc2c1cc1n(c2=O)Cc2cc3ccccc3nc2-1 | 67% |
| O=S(=O)(Sc1ccccc1)C(c1ccccc1)c1ccccc1 | -12.8% |
| CCOC(=O)c1c(N)sc2c1CCCCC2 | 27.6% |
| CCCCCCCCCCCCCCNCCN | 88.7% (active) |

Reference: PubChem BioAssay (NCI)
